PubChem BioAssay
Active and inactive are the calls of the source.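 How the source made its calls, unless noted: active means inhibition at or above 50% at 10 µM; inactive means inhibition below 50%.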

What was measured:
[1] = inhibitors of TNFa-induced NFkB p65 translocation, primary screen, imaging, HUVEC, MLSMR starter and 10KST1 sets (AID 438;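 active means inhibition above 20% together with a positive visual image hit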;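 further: compound added about 3h40 before a 20 min TNFalpha stimulation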;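 on inhibition: signal is the nuclear over cytoplasmic p65 intensity ratio per well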); settings: HUVEC TNFa-induced p65 nuclear translocation; cell count: measured here: nuclei count (cytotoxicity indicator), at 2.08 µM; inhibition: at 2 µM, stronger effect = higher value, 0% TNFa-plus-vehicle, 100% no-TNFa wells
[2] = reduction of polyQ htt aggregates in cells – imaging, exon1htt(103Q)mCFP cells, high-content imaging, primary screen (AID 483;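 active means visual image review flags a hit and inhibition of aggregation exceeds 20%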;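 further: compound exposure lasted 3 days before fixation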;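 on nuclei count: percent of the per-plate median nuclei count of sample wells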); settings: exon1htt(103Q)mCFP cell line, aggregate imaging, at 2 µM; inhibition of aggregation: stronger effect = higher value; nuclei count: measured here: cell count, toxicity
[3] = endothelial E-selectin expression blockers – imaging, HUVEC, immunofluorescence, MLSMR starter and 10KST1 sets, primary screen (AID 487;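 active means visually confirmed hit in the image check and inhibition above 20%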;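 on inhibition: signal is fraction of cell area covered by stained E-selectin grains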;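 on nuclei count: 100% = median nuclei count of all wells on the same plate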); settings: HUVEC TNFalpha-induced E-selectin immunofluorescence imaging, at 2 µM; inhibition: stronger effect = higher value; nuclei count: measured here: cell number, toxicity
[4] = target: Voltage-gated potassium channel subunit beta-2 (Rattus norvegicus) (UniProt P62483); experiment: inhibitors of rat Kvbeta2 reductase activity – biochemical, NADPH fluorescence, primary screen (AID 622;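 active means fluorescence slope higher than the sample average by over 3 SD, cut at about -0.22 in these data, passing the limit was not always enough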;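 further: slope of raw intensity against log time taken from 70 to 1610 s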); settings: recombinant KvBeta, 4-cyanobenzaldehyde reduction, at 10 µM, stronger effect = higher value
Sequence of Voltage-gated potassium channel subunit beta-2 (Rattus norvegicus) (P62483 whole entry, looked up): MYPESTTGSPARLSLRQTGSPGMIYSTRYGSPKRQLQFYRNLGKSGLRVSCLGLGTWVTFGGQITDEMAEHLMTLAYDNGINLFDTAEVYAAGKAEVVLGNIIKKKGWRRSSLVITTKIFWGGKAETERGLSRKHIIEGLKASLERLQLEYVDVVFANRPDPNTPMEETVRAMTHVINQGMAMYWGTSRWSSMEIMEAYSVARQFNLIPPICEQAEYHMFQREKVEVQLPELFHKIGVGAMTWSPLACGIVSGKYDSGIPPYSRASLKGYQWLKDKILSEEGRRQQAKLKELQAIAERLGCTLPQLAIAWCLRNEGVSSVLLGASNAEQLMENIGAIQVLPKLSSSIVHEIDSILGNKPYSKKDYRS

[5] = target: Voltage-gated potassium channel subunit beta-2 (Rattus norvegicus) (UniProt P62483); experiment: enhancers of rat Kvbeta2 NADPH turnover – biochemical, NADPH fluorescence, primary screen (AID 623;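 active means NADPH fluorescence slope more negative than the mean of all samples by about 3 SD, 99.7% confidence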;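 further: fluorescence intensity change per second fitted from 20 to 320 s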); settings: Recombinant KvBeta, NADPH fluorescence decrease slope, 10 min; at 10 µM; stronger effect = lower value
[6] = target: Alpha-2C adrenergic receptor (Homo sapiens) (UniProt P18825); experiment: compounds altering alpha2C-coupled GIRK flux – cell-based, HEK293 alpha2C/GIRK1/2, thallium flux, primary screen (AID 624;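 active means fluorescence slope after compound addition differing from the mean of all screened samples at 99.7% confidence, in either direction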;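 further: slope of fluorescence ratio to pre-addition baseline per second over 15 to 24 s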); settings: thallium flux BTC fluorescence, at 10 µM, actives lie on both sides
Sequence of Alpha-2C adrenergic receptor (Homo sapiens) (P18825 whole entry, looked up): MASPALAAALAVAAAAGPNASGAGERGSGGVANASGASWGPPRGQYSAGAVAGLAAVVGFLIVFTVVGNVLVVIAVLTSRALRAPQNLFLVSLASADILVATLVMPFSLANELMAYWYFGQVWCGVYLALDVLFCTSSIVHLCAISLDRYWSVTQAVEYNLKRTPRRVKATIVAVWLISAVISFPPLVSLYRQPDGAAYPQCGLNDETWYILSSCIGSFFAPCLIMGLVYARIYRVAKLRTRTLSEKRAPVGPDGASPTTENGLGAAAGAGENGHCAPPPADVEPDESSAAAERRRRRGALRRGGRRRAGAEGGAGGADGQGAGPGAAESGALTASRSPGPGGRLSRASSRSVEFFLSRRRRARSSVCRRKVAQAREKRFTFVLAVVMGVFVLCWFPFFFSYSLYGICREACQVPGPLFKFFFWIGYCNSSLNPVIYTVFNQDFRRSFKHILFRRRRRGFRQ

[7] = blockers of RIG-like receptor reporter activation – cell-based, Sendai virus stimulus, luciferase, 10K MLSCN set, TLR/RLR signaling modifier project, primary screen (AID 602276); settings: HEK293 RL24 IRF3 luciferase reporter, at 10 µM, stronger effect = higher value;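 further: firefly luciferase from ISG56 promoter only with Renilla not read in this screen; 0% = Sendai virus plus DMSO and 100% = medium plus DMSO without virus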
[8] = TLR3 IRF3 reporter activation blockers – cell-based, poly I:C stimulus, luciferase, 10K MLSCN set, primary screen (AID 602277;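 active means inhibition of the reporter signal at or above 50%; inactive means inhibition below 50%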); settings: HEK293-TLR3 RL24 IRF3 luciferase reporter, at 10 µM, stronger effect = higher value

Row | Compound | cell count [1] | inhibition [1] | inhibition of aggregation [2] | nuclei count [2] [%] | inhibition [3] | nuclei count [3] [%] | fluorescence slope [4] | NADPH fluorescence slope [5] | slope [6] | inhibition [7] | inhibition [8]
1 | CC(NC(=O)COc1ccccc1)C(=O)NC1=NCCS1 (centres undefined) | 356 | 2% (inactive) | 8.1% (inactive) | 104 | -85.5% (inactive) | 128 | -0.35 (inactive) | -2.2e-05 (inactive) | 0.00548 (inactive) | 14.4% (inactive) | 20.3% (inactive)
2 | Cc1cccc(OCCCc2c(C)n[nH]c2C)c1 | 348 | 2.2% (inactive) | 7.5% (inactive) | 98.5 | -10% (inactive) | 118 | -0.501 (inactive) | 6.9e-05 (inactive) | 0.00319 (inactive) | -15.1% (inactive) | -15.9% (inactive)
3 | CCCN1C=CC(=C2C(=O)c3ccccc3C2=O)C=C1 | 418 | 2% (inactive) | 16.6% (inactive) | 44.6 | -7.6% (inactive) | 111 | -0.377 (inactive) | -6.2e-05 (inactive) | 0.00522 (inactive) | 29.8% (inactive) | 89.4% (active)
4 | COc1cccc(C2C3=C(N=C4SCC(=O)N42)c2ccccc2CC3)c1OC (centres undefined) | 680 | 1.6% (inactive) | -10.8% (inactive) | 107 | -15.3% (inactive) | 98.5 | -0.442 (inactive) | 4.1e-05 (inactive) | 0.00306 (inactive) | -0.493% (inactive) | 29.3% (inactive)
5 | Cc1cccc(-c2nnn(CC/C(N)=N/O)n2)c1 | 321 | -4.8% (inactive) | -1.8% (inactive) | 84.2 | 25.6% (inactive) | 90.5 | -0.496 (inactive) | -2.1e-05 (inactive) | 0.00549 (inactive) | 2.73% (inactive) | -10.7% (inactive)
6 | CCCn1nc(NC(=O)c2cccs2)c2cc3cc(OC)ccc3nc21 | 630 | -6.8% (inactive) | -8% (inactive) | 104 | -20.4% (inactive) | 112 | -0.119 (inactive) | 2.2e-05 (inactive) | 0.00675 (inactive) | -4.8% (inactive) | -37.7% (inactive)
7 | Cc1ccccc1OCCn1c(=O)oc2ccccc21 | 316 | -4.7% (inactive) | -1.9% (inactive) | 144 | -43.9% (inactive) | 128 | -0.353 (inactive) | -8e-06 (inactive) | 0.00518 (inactive) | 5.52% (inactive) | -6.56% (inactive)
8 | COc1ccccc1Nc1nc(N)nc(-c2cc3ccccc3o2)n1 | 153 | 1.2% (inactive) | -7.1% (inactive) | 89.1 | 25.7% (inactive) | 85.7 | -0.332 (inactive) | -3.9e-05 (inactive) | 0.00555 (inactive) | -39.9% (inactive) | -99.9% (inactive)
9 | CCOc1ccc(-c2nnn(CC(=O)N3CCN(c4ccc(F)cc4)CC3)n2)cc1OCC | 583 | -9.5% (inactive) | -17.1% (inactive) | 119 | 25% (inactive) | 101 | -0.642 (inactive) | -1.5e-05 (inactive) | 0.00403 (inactive) | 16.8% (inactive) | 14% (inactive)
10 | CN1/C(=C\C(=O)Nc2cccnc2)c2ccccc2CC1(C)C | 360 | -5% (inactive) | -8.4% (inactive) | 91.1 | -31.3% (inactive) | 117 | -0.401 (inactive) | -4.2e-05 (inactive) | 0.00677 (inactive) | 18.7% (inactive) | 19.4% (inactive)
11 | CC(=O)N1CCN(Cc2ccc(Br)s2)CC1 | 362 | -3.4% (inactive) | 2% (inactive) | 114 | -10.6% (inactive) | 106 | -0.442 (inactive) | -1.9e-05 (inactive) | 0.00639 (inactive) | 13.6% (inactive) | 20.9% (inactive)
12 | CC1=C(C(=O)Nc2ccccc2)C(c2cccs2)C(C#N)=C(SCC#N)N1 (centres undefined) | 713 | -16.4% (inactive) | 27.1% (inactive) | 77.7 | 34.7% (inactive) | 99.1 | -0.525 (inactive) | -6.3e-05 (inactive) | 0.00547 (inactive) | -25.9% (inactive) | -5.98% (inactive)
13 | CCN(CC)c1ccc2cc(NC(=O)CCC(=O)O)c(=O)oc2c1 | 463 | -21.1% (inactive) | -6.8% (inactive) | 95 | -33% (inactive) | 101 | -0.0111 (active) | -5.3e-06 (inactive) | 0.00247 (inactive) | 50.8% (active) | 92.5% (active)
14 | CC1=CCC2C(=O)N(c3nc(C)cc(C)n3)C(=O)C2C1 (centres undefined) | 332 | 4.2% (inactive) | 9% (inactive) | 85.6 | -124% (inactive) | 105 | -0.53 (inactive) | -7.2e-05 (inactive) | 0.00507 (inactive) | 12.7% (inactive) | 21.2% (inactive)
